Where “and” joins values, the source holds several entries; their conditions need not be identical. Equal values may be shown once. Screen size: about 5,500 compounds; about 2,000 (36%) were called active. Roughly 18% stayed inconclusive and do not appear here. Rule as the data show it: active = normalized growth mostly below about 0.91 (no sharp cut-off); inconclusive = no clear call, values can overlap the other calls; inactive = mostly above about 0.92. The list shows a part of the results.
Assay: chemical genetic growth profiling, strain panel (AID 1159580);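 also: tested at 20 µM; growth read once vehicle control cultures reached saturation at 30 °C; 1 = growth at the plate median or of vehicle wells; lower values mean less growth of the strain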
Conditions: S. cerevisiae deletion strains, growth OD

Measured: normalized growth

C[C@]12CCC3c4ccc(O)cc4CCC3C1C[C@@H](O)[C@@H]2O (some centres undefined)
inactive: locus YAL013W, strain DEP1, stronger effect = lower value 0.994 | locus YAL021C, strain ccr4, stronger effect = lower value 1.01 | locus YAL026C, strain drs2, stronger effect = lower value 1 | locus YAL030W, strain snc1, stronger effect = lower value 1.02 | locus YBL061C, strain skt5, stronger effect = lower value 1.02 | locus YBR009C, strain hhf1, stronger effect = lower value 1.02 | locus YBR021W, strain FUR4, stronger effect = lower value 1.01 | locus YBR023C, strain chs3, stronger effect = lower value 1.03 | locus YBR171W, strain sec66, stronger effect = lower value 1.02 | locus YBR229C, strain ROT2, stronger effect = lower value 0.962 | locus YBR231C, strain swc5, stronger effect = lower value 0.988 | locus YBR279W, strain paf1, stronger effect = lower value 1.04 | locus YCL011C, strain gbp2, stronger effect = lower value 1.05 | locus YCL016C, strain dcc1, stronger effect = lower value 1.05 | locus YCL029C, strain bik1, stronger effect = lower value 0.984 | locus YCL061C, strain MRC1, stronger effect = lower value 1.03 | locus YCL069W, strain vba3, stronger effect = lower value 1.01 | locus YCR088W, strain abp1, stronger effect = lower value 1.01 | locus YDL005C, strain med2, stronger effect = lower value 1.02 | locus YDL035C, strain GPR1, stronger effect = lower value 0.969 | locus YDL040C, strain nat1, stronger effect = lower value 1.01 | locus YDL074C, strain BRE1, stronger effect = lower value 0.951 | locus YDL101C, strain DUN1, stronger effect = lower value 0.997 | locus YDL185W, strain tfp1, stronger effect = lower value 0.974 | locus YDL192W, strain arf1, stronger effect = lower value 0.985 | locus YDR001C, strain nth1, stronger effect = lower value 1.01 | locus YDR069C, strain doa4, stronger effect = lower value 1 | locus YDR101C, strain arx1, stronger effect = lower value 0.945 | locus YDR137W, strain rgp1, stronger effect = lower value 1.06 | locus YDR150W, strain NUM1, stronger effect = lower value 0.989 | locus YDR159W, strain sac3, stronger effect = lower value 0.979 | locus YDR162C, strain NBP2, stronger effect = lower value 0.968 | locus YDR195W, strain ref2 0.999 | locus YDR297W, strain sur2, stronger effect = lower value 1.03 | locus YDR318W, strain mcm21, stronger effect = lower value 1 | locus YDR334W, strain swr1, stronger effect = lower value 1.02 | locus YDR335W, strain msn5, stronger effect = lower value 1.02 | locus YDR388W, stronger effect = lower value 0.982 | locus YDR392W, strain spt3, stronger effect = lower value 1.01 | locus YDR502C, strain sam2, stronger effect = lower value 0.993 | locus YEL003W, strain gim4, stronger effect = lower value 0.994 | locus YEL037C, strain rad23, stronger effect = lower value 1.01 | locus YEL061C, strain CIN8 (second series), stronger effect = lower value 1.01 | locus YEL061C, strain CIN8, stronger effect = lower value 0.997 | locus YER015W, strain faa2, stronger effect = lower value 1.02 | locus YER016W, strain bim1, stronger effect = lower value 1 | locus YER110C, stronger effect = lower value 0.983 | locus YER111C, strain swi4, stronger effect = lower value 1.03 | locus YER155C, strain BEM2 (second series), stronger effect = lower value 1.02 | locus YER155C, strain BEM2, stronger effect = lower value 0.993 | locus YER167W, strain BCK2, stronger effect = lower value 1 | locus YFR010W, strain ubp6, stronger effect = lower value 1.01 | locus YGL078C, strain dbp3, stronger effect = lower value 0.995 | locus YGL086W, strain mad1, stronger effect = lower value 0.971 | locus YGL167C, strain pmr1, stronger effect = lower value 1.03 | locus YGL173C, strain kem1, stronger effect = lower value 1.01 | locus YGL227W, strain vid30, stronger effect = lower value 1.02 | locus YGL240W, strain doc1, stronger effect = lower value 1.03 | locus YGL248W, strain PDE1, stronger effect = lower value 0.988 | locus YGL253W, strain hxk2, stronger effect = lower value 1 | locus YGR135W, strain pre9, stronger effect = lower value 1.07 | locus YGR252W, strain gcn5, stronger effect = lower value 1.07 | locus YHR013C, strain ard1, stronger effect = lower value 1.05 | locus YHR027C, strain rpn1, stronger effect = lower value 1.02 | locus YHR030C, strain SLT2, stronger effect = lower value 0.993 and 1.01 | locus YHR079C, strain IRE1 (second series), stronger effect = lower value 0.987 | locus YHR079C, strain IRE1, stronger effect = lower value 0.992 | locus YHR094C, strain hxt1, stronger effect = lower value 0.984 | locus YHR129C, strain ARP1, stronger effect = lower value 0.994 | locus YHR142W, strain chs7, stronger effect = lower value 1.02 | locus YHR200W, strain rpn10, stronger effect = lower value 1 | locus YIL066C, strain RNR3, stronger effect = lower value 0.977 | locus YIL073C, strain SPO22, stronger effect = lower value 0.991 | locus YIL125W, strain kgd1, stronger effect = lower value 0.985 | locus YIR030C, strain dcg1, stronger effect = lower value 0.994 | locus YJL092W, strain hpr5, stronger effect = lower value 1.02 | locus YJL095W, strain BCK1 (second series), stronger effect = lower value 1.02 | locus YJL095W, strain BCK1, stronger effect = lower value 1 and 0.994 | locus YJL115W, strain asf1, stronger effect = lower value 1.02 | locus YJL129C, strain trk1, stronger effect = lower value 1.03 | locus YJL134W, strain LCB3, stronger effect = lower value 0.989 | locus YJL154C, strain vps35, stronger effect = lower value 1.01 | locus YJL164C, strain tpk1, stronger effect = lower value 1.01 | locus YJL166W, strain qcr8, stronger effect = lower value 1.05 | locus YJL168C, strain set2, stronger effect = lower value 1.01 | locus YJL187C, strain SWE1 (second series), stronger effect = lower value 0.996 | locus YJL187C, strain SWE1, stronger effect = lower value 1.04 | locus YJR043C, strain POL32, stronger effect = lower value 0.976 | locus YJR066W, strain TOR1, stronger effect = lower value 0.97 | locus YJR075W, strain HOC1, stronger effect = lower value 0.992 | locus YKL009W, strain mrt4, stronger effect = lower value 0.973 | locus YKL068W, stronger effect = lower value 0.986 | locus YKL085W, strain MDH1 (second series), stronger effect = lower value 1.01 | locus YKL085W, strain MDH1, stronger effect = lower value 1.01 | locus YKL160W, strain elf1, stronger effect = lower value 1.05 | locus YKR001C, strain vps1, stronger effect = lower value 0.972 | locus YKR026C, strain gcn3, stronger effect = lower value 1.02 | locus YKR091W, strain srl3, stronger effect = lower value 1.02 | locus YLL001W, strain dnm1, stronger effect = lower value 1.05 | locus YLL026W, stronger effect = lower value 1.02 | locus YLL041C, strain sdh2, stronger effect = lower value 1.01 | locus YLR027C, strain aat2, stronger effect = lower value 1.01 | locus YLR039C, strain RIC1, stronger effect = lower value 1.03 | locus YLR058C, strain SHM2, stronger effect = lower value 0.977 | locus YLR102C, strain apc9, stronger effect = lower value 0.996 | locus YLR113W, strain HOG1, stronger effect = lower value 0.97 | locus YLR221C, strain rsa3, stronger effect = lower value 1.05 | locus YLR258W, strain gsy2, stronger effect = lower value 1.01 | locus YLR262C, strain YPT6 (second series), stronger effect = lower value 1.04 | locus YLR262C, strain YPT6, stronger effect = lower value 0.925 | locus YLR268W, strain sec22, stronger effect = lower value 0.987 | locus YLR320W, strain mms22, stronger effect = lower value 1.07 | locus YLR330W, strain CHS5, stronger effect = lower value 0.984 | locus YLR342W, strain FKS1 (second series), stronger effect = lower value 0.999 | locus YLR342W, strain FKS1, stronger effect = lower value 1.02 | locus YLR357W, strain rsc2, stronger effect = lower value 1.03 | locus YLR370C, strain arc18, stronger effect = lower value 1.02 | locus YLR371W, strain rom2, stronger effect = lower value 1.01 | locus YLR384C, strain iki3, stronger effect = lower value 1.02 | locus YLR418C, strain cdc73, stronger effect = lower value 1.02 | locus YML016C, strain PPZ1, stronger effect = lower value 0.989 | locus YML032C, strain rad52, stronger effect = lower value 0.967 | locus YML120C, strain ndi1, stronger effect = lower value 1.04 | locus YML124C, strain tub3, stronger effect = lower value 0.996 | locus YMR058W, strain fet3, stronger effect = lower value 1.01 | locus YMR078C, strain ctf18, stronger effect = lower value 0.991 | locus YMR125W, strain sto1, stronger effect = lower value 1.02 | locus YMR129W, stronger effect = lower value 1 | locus YMR205C, strain PFK2, stronger effect = lower value 1.04 | locus YMR223W, strain ubp8, stronger effect = lower value 1.02 | locus YMR231W, strain pep5, stronger effect = lower value 1.02 | locus YMR307W, strain GAS1, stronger effect = lower value 0.954 | locus YNL067W, strain RPL9B, stronger effect = lower value 0.994 | locus YNL071W, strain lat1, stronger effect = lower value 1.02 | locus YNL153C, strain GIM3, stronger effect = lower value 0.976 | locus YNL183C, strain NPR1, stronger effect = lower value 0.962 | locus YNL209W, strain ssb2, stronger effect = lower value 1.03 | locus YNL233W, strain BNI4, stronger effect = lower value 0.987 | locus YNL248C, strain rpa49, stronger effect = lower value 1.05 | locus YNL250W, strain rad50, stronger effect = lower value 0.987 | locus YNL271C, strain bni1, stronger effect = lower value 0.991 | locus YNL298W, strain CLA4, stronger effect = lower value 0.99 | locus YNL307C, strain MCK1, stronger effect = lower value 0.999 | locus YNL322C, strain KRE1 (second series), stronger effect = lower value 1.05 | locus YNR049C, strain mso1, stronger effect = lower value 1.02 | locus YNR052C, strain pop2, stronger effect = lower value 0.982 | locus YOL012C, strain htz1 1.25 | locus YOL147C, strain pex11, stronger effect = lower value 0.993 | locus YOR001W, strain rrp6, stronger effect = lower value 0.998 | locus YOR061W, strain CKA2, stronger effect = lower value 0.973 | locus YOR069W, strain VPS5, stronger effect = lower value 0.997 | locus YOR070C, strain gyp1, stronger effect = lower value 1.02 | locus YOR080W, strain dia2, stronger effect = lower value 1.02 | locus YOR083W, strain WHI5, stronger effect = lower value 1.06 | locus YOR106W, strain vam3, stronger effect = lower value 1.03 | locus YOR136W, strain idh2, stronger effect = lower value 0.987 | locus YOR144C, strain elg1, stronger effect = lower value 0.993 | locus YOR184W, strain ser1, stronger effect = lower value 1 | locus YOR231W, strain MKK1, stronger effect = lower value 0.972 | locus YOR265W, strain rbl2, stronger effect = lower value 1.02 | locus YOR270C, strain vph1, stronger effect = lower value 1.04 | locus YOR290C, strain snf2, stronger effect = lower value 0.975 | locus YOR316C, strain cot1, stronger effect = lower value 0.985 | locus YPL051W, strain arl3, stronger effect = lower value 1.02 | locus YPL078C, strain atp4, stronger effect = lower value 1.05 | locus YPL106C, strain sse1, stronger effect = lower value 1.06 | locus YPL240C, strain hsp82, stronger effect = lower value 1.03 | locus YPL241C, strain CIN2, stronger effect = lower value 0.989 | locus YPL256C, strain CLN2, stronger effect = lower value 1 | locus YPR119W, strain clb2, stronger effect = lower value 0.989 | locus YPR141C, strain kar3, stronger effect = lower value 0.989 | locus YPR163C, strain tif3, stronger effect = lower value 0.996 | locus YPR167C, strain met16, stronger effect = lower value 0.999 | strain wtn01, stronger effect = lower value 1.01

— PubChem BioAssay AID1159580 (chemical genetic matrix, 2015)
